From PubChem BioAssay (NCI) come the findings set out here.

About 83,000 compounds went through this panel and 20% of them were active in at least one assay; those are over-represented in the sample as a whole.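 Growth was measured after 48 h exposure to one concentration of compound in 96-well plates. Values under 10 count as active.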 Values without a mark were called inactive. Activity calls are given as the source filed them.

Among the test systems are NCI/ADR-RES ovarian; T-47D breast; BT-549 breast; MDA-MB-435 melanoma; SW-620 colon; MCF7 breast; HCT-116 colon; HCC-2998 colon; KM12 colon.
Common to all, as to assay: NCI-60 one-dose screen, 48 h (100 = growth as untreated, 0 = no growth, -100 = all killed)
Common to all, as to settings: 10 µM unless noted

Regarding `C[C@]12CCc3sc(-c4cccc(F)c4)nc3C1=CC[C@@H]1[C@@H]2CC[C@]2(C)C(=O)CC[C@@H]12`, the growth was 68.3% in the assay on NCI/ADR-RES ovarian; 3.07% (active) in the assay with T-47D breast; 23.2% with BT-549 breast; 49.2% in the assay on MDA-MB-435 melanoma; 3.81% (active) in the assay on SW-620 colon; 10.8% in the assay on MCF7 breast. Besides, the growth with HCT-116 colon was 0.513% (active); in the assay on HCC-2998 colon, 79.5%; in the assay with KM12 colon, 46.5%.

Consider `COC(=O)[C@@H](C)C[C@H](Cc1ccccc1)NC(=O)c1csc([C@@H](C[C@H](C(C)C)N(C)C(=O)[C@@H](NC(=O)[C@H]2CCCN2C)C2CC2)OC(C)=O)n1`, for which the growth in the assay on NCI/ADR-RES ovarian is 12.4%; with T-47D breast, 40.9%; in the assay on BT-549 breast, -9.2% (active); with MDA-MB-435 melanoma it was -20.6% (active); in the assay on SW-620 colon, 30.6%; in the assay with MCF7 breast, 21.7%. Further, the growth in the assay with HCT-116 colon is 1.11% (active); in the assay on HCC-2998 colon it was 14.8%; in the assay with KM12 colon it was 1.92% (active).

Regarding `CCOC(=O)[C@@H](C)C[C@H](Cc1ccccc1)NC(=O)c1csc([C@@H](C[C@H](C(C)C)N(C)C(=O)[C@@H](NC(=O)[C@H]2CCCCN2C)C(C)(C)CC)OC(C)=O)n1`, the growth is 14.7% in the assay on NCI/ADR-RES ovarian; 70.7% in the assay on T-47D breast; -40.2% (active) with BT-549 breast; -60.8% (active) in the assay with MDA-MB-435 melanoma; 21.9% in the assay with SW-620 colon; 24.2% in the assay on MCF7 breast. The results for the growth with HCT-116 colon, in the assay on HCC-2998 colon and in the assay with KM12 colon were 0% (active), 11.9% and 1.89% (active), respectively.

Take `CC[C@H](NC(=O)[C@H]1CCCCN1C)C(=O)N(C)[C@H](C[C@@H](OC(C)=O)c1nc(C(=O)N[C@@H](Cc2ccccc2)C[C@H](C)C(=O)O)cs1)C(C)C`: the growth in the assay with NCI/ADR-RES ovarian is 9.47% (active); in the assay on T-47D breast, 51.3%; in the assay on BT-549 breast it was -15.6% (active); in the assay on MDA-MB-435 melanoma, -36.5% (active); in the assay with SW-620 colon it was 22.4%; with MCF7 breast, 16.9%. The growth in the assay on HCT-116 colon was 0.18% (active); in the assay with HCC-2998 colon, 8.05% (active); in the assay with KM12 colon it was 7.87% (active).

Regarding `COC(=O)[C@@H](C)C[C@H](Cc1ccccc1)NC(=O)c1nc([C@@H](C[C@H](C(C)C)N(C)C(=O)[C@@H](NC(=O)[C@H]2CCCCN2C)C(C)C)OC(C)=O)sc1C`, the growth is 16.5% in the assay on NCI/ADR-RES ovarian; 66.1% in the assay with T-47D breast; -23.4% (active) with BT-549 breast; -31.5% (active) in the assay on MDA-MB-435 melanoma; 20.1% with SW-620 colon; 12.3% in the assay with MCF7 breast. The growth in the assay with HCT-116 colon was 2.54% (active); with HCC-2998 colon it was 13.8%; in the assay on KM12 colon, 8.06% (active).

Consider `C=CC[Se]C(=O)c1ccccc1OC(C)=O`, for which the growth with NCI/ADR-RES ovarian is 0.132% (active); in the assay with T-47D breast it was -9.76% (active); in the assay with BT-549 breast, 28.9%; in the assay on MDA-MB-435 melanoma, 28.7%; in the assay with SW-620 colon, 11.1%; in the assay with MCF7 breast, -5.53% (active). Also, the growth with HCT-116 colon was 5.71% (active); in the assay with HCC-2998 colon it was 6.92% (active); in the assay on KM12 colon it was -24.1% (active).

As to `CCOC(=O)N[C@H]1CCc2c(Br)c(OC)c(OC)c(OC)c2-c2ccc(SC)c(=O)cc21`, the growth in the assay with NCI/ADR-RES ovarian was 11.8%; in the assay with T-47D breast it was 42.6%; in the assay on BT-549 breast, 3.55% (active); in the assay on MDA-MB-435 melanoma, -54.2% (active); in the assay with SW-620 colon, 16.7%; with MCF7 breast, 10.8%. Further, the growth in the assay with HCT-116 colon was -5.72% (active); with HCC-2998 colon, 14.6%; in the assay on KM12 colon, -8.71% (active).

`CO[C@H]1CC[C@@]2(C)C(=CC[C@@H]3[C@@H]2CC[C@]2(C)C(=O)C(=O)C[C@@H]32)C1`: the growth with NCI/ADR-RES ovarian was 104%; with T-47D breast it was 97.1%; with BT-549 breast, 106%; in the assay with MDA-MB-435 melanoma it was 112%; in the assay on SW-620 colon it was 100%; with MCF7 breast, 102%. The growth in the assay with HCT-116 colon is 97%; in the assay on HCC-2998 colon it was 109%; in the assay with KM12 colon it was 111%.

`CC[C@@H]1[C@@H](C)O[C@@](O)([C@@H](C)[C@H](O)[C@H](C)[C@H]2OC(=O)/C=C/C=C/[C@H](C)[C@@H]([C@@H](C)[C@@H](O)[C@H](C)[C@@]3(O)C[C@@H](O[C@H]4C[C@@H](O)[C@H](O)C(C)O4)[C@H](CC)[C@@H](C)O3)OC(=O)/C=C/C=C/[C@@H]2C)C[C@H]1O[C@@H]1C[C@@H](O)[C@H](O)C(C)O1` (stereo partly specified): the growth is -64.3% (active) in the assay with NCI/ADR-RES ovarian; -63% (active) with T-47D breast; -90.5% (active) in the assay on BT-549 breast; -97% (active) with MDA-MB-435 melanoma; -85.3% (active) in the assay with SW-620 colon; -69.2% (active) in the assay on MCF7 breast. For the same compound, the values for the growth in the assay with HCT-116 colon, with HCC-2998 colon and with KM12 colon were -81.2% (active), -74.7% (active) and -94.7% (active), respectively.

With `CC[C@H](C)[C@H](NC(=O)[C@H]1CCCCN1C)C(=O)N(C)[C@H](C[C@@H](OC(C)=O)c1nc(C(=O)NC23CC(C(=O)OC)(C2)C3)cs1)C(C)C`, the growth in the assay with NCI/ADR-RES ovarian is 10%; in the assay with T-47D breast, 64.4%; in the assay with BT-549 breast, -39.2% (active); in the assay on MDA-MB-435 melanoma, -14.1% (active); with SW-620 colon, 39.4%; with MCF7 breast it was 12.1%. Also, the growth with HCT-116 colon is 5.83% (active); with HCC-2998 colon, 10.4%; in the assay on KM12 colon, 0.539% (active).

Take `COC(=O)[C@@H](C)C[C@H](Cc1ccccc1)NC(=O)c1csc([C@@H](C[C@H](C(C)C)N(C)C(=O)[C@@H](NC(=O)[C@H]2CCCCN2C)C(C)C)OC(C)=O)n1`: the growth with NCI/ADR-RES ovarian was 5.63% (active); in the assay with T-47D breast, 54.7%; with BT-549 breast, -20.5% (active); in the assay with MDA-MB-435 melanoma, -54.7% (active); in the assay with SW-620 colon it was 22.9%; with MCF7 breast, 19.6%. For the same compound, the growth in the assay on HCT-116 colon is -21.2% (active); in the assay with HCC-2998 colon, 12.9%; in the assay with KM12 colon, 4.46% (active).

`C[C@]12CC[C@H]3[C@@H](CC[C@]4(O)C[C@@H](O[C@@H]5O[C@H](CO)[C@@H](O[C@@H]6OC[C@@H](O)[C@H](O)[C@H]6O)[C@H](O)[C@H]5O)CC[C@]34C=O)[C@@]1(O)CC[C@@H]2C1=CC(=O)OC1`: the growth is -66.3% (active) in the assay with NCI/ADR-RES ovarian; 2.52% (active) in the assay on T-47D breast; 5.05% (active) in the assay on BT-549 breast; 16.9% with MDA-MB-435 melanoma; 8.41% (active) in the assay on SW-620 colon; 3.61% (active) with MCF7 breast. Moreover, the values for the growth with HCT-116 colon, with HCC-2998 colon and in the assay on KM12 colon were 5.35% (active), 38.8% and 16.9%, respectively.

Consider `COc1cccc2c1c(C(=O)C(=O)Nc1ccn[nH]1)cn2Cc1ccc(F)cc1`, for which the growth in the assay with NCI/ADR-RES ovarian was 109%; in the assay with T-47D breast, 104%; in the assay on BT-549 breast it was 114%; with MDA-MB-435 melanoma, 121%; in the assay on SW-620 colon, 102%; with MCF7 breast, 92.3%. The growth is 103% in the assay on HCT-116 colon, 39.6% in the assay on HCC-2998 colon and 105% with KM12 colon.

As for `CCOC(=O)[C@@H](C)C[C@H](Cc1ccccc1)NC(=O)c1nc([C@@H](C[C@H](C(C)C)N(C)C(=O)[C@@H](NC(=O)[C@H]2CCCCN2C)C(C)C)OC(C)=O)sc1CCOCc1ccccc1`, the growth in the assay with NCI/ADR-RES ovarian was 1.07% (active); in the assay with T-47D breast it was 24.7%; with BT-549 breast, -50.9% (active); in the assay on MDA-MB-435 melanoma, -58.3% (active); with SW-620 colon, 6.51% (active); in the assay with MCF7 breast it was 5.53% (active). The growth in the assay with HCT-116 colon was -33.7% (active); in the assay with HCC-2998 colon, -59.6% (active); with KM12 colon, -39.8% (active).
